Our source for the survival values is PubChem BioAssay AID463173 (ICCB-Longwood Screening Facility, Harvard Medical School, 2010).

Each structure is given as a SMILES string. The campaign covered roughly 52,000 compounds. About 4,300 (8.3%) were called active. The sample holds actives, similar compounds and a random draw of the others, so the mix is not that of the screen. Values without a mark were called inactive. Cut-off read from the data, not from the text of the source: active = survival mostly below about 52% (no sharp cut-off); inactive = mostly above about 56%.

In the assay the test system is DeltatarO mutant. In words: growth inhibition of S. aureus wild type versus tarO mutant, primary screen, teichoic acid synthesis inhibitors, RN4220, OD600 (AID 463173). To be noted: OD600, 18 h, stronger effect = lower value, screened at 18.75 µg/mL (by protocol).
For `COC(=O)CC(=O)CSc1nc(C)cc(C(F)(F)F)c1C#N`, the survival was 83%.
As for `CCc1ccc(C2C(C(=O)Nc3ccccc3OC)=C(C)Nc3nc(SCc4ccccc4)nn32)cc1` (stereo unspecified), the survival is 76%.
With `CCN1CCc2c(sc(NC(=O)c3ccc(S(=O)(=O)N(C)C4CCCCC4)cc3)c2C(N)=O)C1`, the survival was 80%.
`CCOc1ccc(NS(=O)(=O)c2ccc3[nH]cc(C(=O)NC4CCCC4)c(=O)c3c2)cc1`: the survival was 39% (active).
Consider `Cc1cc(NC(=O)c2ccco2)cc(-c2nc3cc(Cl)ccc3o2)c1O`, for which the survival was 79%.
As for `CC1(NS(C)(=O)=O)CC=CC1`, the survival is 115%.
Turning to `COc1ccc(NC(=O)c2cc3c(C)nn(-c4ccccc4)c3s2)c(OC)c1`, the survival was 59%.
The figure for `COc1ccc(NC(=O)Cn2c(=O)n(-c3cccc(C)c3)c(=O)c3c2c2cc(C)ccc2n3C)cc1OC` is 79%; for `Cc1ccc(C)c(NC(=O)CCc2c(C)nn(-c3ccc(N4CCCC4)nn3)c2C)c1` it is 67%.
For `COc1ccc2c(Sc3ccc(Cl)cc3)c(C(=O)N3CCCCC3)[nH]c2c1`, the survival was 40% (active).
With `CCCNC(=O)N1c2ccc(F)cc2CCC1C` (stereo unspecified), the survival was 87%.
The figure for `CC(C)NC(=O)CCC(=O)N1Cc2ccccc2Oc2ncccc21` is 0% (active).
On to `COc1ccc(-c2nnc(SCC(=O)NCc3ccc(C)cc3)nc2-c2ccc(OC)c(OC)c2)cc1OC`, for which the survival is 76%.
On to `CCc1ccc(-n2c(=O)c3c4c(sc3n(Cc3ccc(C)cc3)c2=O)CCC4)cc1`, for which the survival is 132%.
Regarding `COc1ccc(-n2nc(C(=O)Nc3ccccn3)c3c4ccccc4n(C)c3c2=O)cc1`, the survival is 72%.
For the compound `Cc1coc2cc3oc(=O)c(CCC(=O)NCc4ccc(Cl)cc4)c(C)c3cc12`, the survival was 69%.
`COc1ccc(CCNC(=O)CCCn2c(=O)c3ccccc3n(Cc3cccc(Cl)c3)c2=O)cc1OC`: the survival was 72%.
Consider `O=C1CSC(=O)N1CCOc1ccc(F)cc1`, for which the survival was 80%.
To `Cc1cccc(C)c1-n1ncc(C(=O)NCCN2CCN(C)CC2)c1C1CCN(C(=O)OC(C)(C)C)CC1` belongs 8% (active); to `COc1ccc(NC(=O)c2ccco2)cc1NC(=O)C(C)Oc1ccc(Cl)cc1Cl` (stereo unspecified), 28% (active).
Take `Cc1ccccc1OC(=O)CSc1nnc(-c2ccc(F)cc2)o1`: the survival is 63%.
For the compound `CCCOC(=O)C1=C(C)OC23OC(N)=C(C#N)C12C(=O)c1ccccc13` (stereo unspecified), the survival was 80%.
With `CCOC(=O)c1ccc2nc(C)cc(Nc3cccc(C(=O)O)c3)c2c1`, the survival was 173%.
The figure for `CCOc1ccc(N2CC(NC(=O)Cc3cccs3)CC2=O)cc1` (stereo unspecified) is 73%; for `CCCN1CCN(CC2=C(C(=O)OCC)C(c3cccc(OC)c3OC)NC(=O)N2)CC1` (stereo unspecified) it is 94%.
To `O=S(=O)(Nc1cccc(-c2ccc(N3CCOCC3)nn2)c1)c1ccccc1C(F)(F)F` belongs 89%; to `Cc1cc(C)cc(NS(=O)(=O)c2ccc3c(c2)NC(=O)C(C)S3)c1` (stereo unspecified), 11% (active); to `OCCN(Cc1ccccc1)Cc1ccccc1O`, 102%.
As for `COc1ccc(CCn2c(=O)c3ccccc3n(CC(=O)Nc3cccc(C)c3)c2=O)cc1OC`, the survival was 83%.
Turning to `Cc1ccc(CSCCNC(=O)C2CCN(S(=O)(=O)Cc3ccccc3)CC2)cc1`, the survival is 99%.
The figure for `COc1ccc(-c2cc(C(F)(F)F)n3nc(C(=O)NCC45CC6CC(CC(C6)C4)C5)cc3n2)cc1` is 29% (active); for `Cc1ccc(S(=O)Cc2ccc(C(=O)NCc3ccc(OC(C)C)cc3)o2)cc1` (stereo unspecified) it is 51%; for `COc1ccc(C(=O)NCC(c2ccco2)S(=O)(=O)c2ccccc2)cc1` (stereo unspecified) it is -4% (active).
In the case of `COc1cc(NC(=O)N2CCC3(CC2)Nc2ccccc2-n2cccc23)cc(OC)c1OC`, the survival is 101%.
Take `COc1ccc(Nc2nnc(-c3ccc(C)c(S(N)(=O)=O)c3)c3ccccc23)cc1`: the survival was 70%.
As to `COc1cccc(N2CCN(C(=O)c3cc4c(=O)oc5ccc(C)cc5c4s3)CC2)c1`, the survival was 89%.
On to `COc1ccc(CNC(=O)c2cc(-c3cccc(Cl)c3)on2)cc1`, for which the survival was 49%.
The figure for `CCOC(=O)c1cnc2cc(F)c(F)cc2c1Nc1ccccc1O` is 156%; for `CCCCNC(=O)CSc1nc2ccccc2nc1Cc1ccc(C)cc1` it is 87%; for `CCn1ccc2cc(S(=O)(=O)N3CCCN(C(=O)Nc4cccc(SC)c4)CC3)ccc21` it is 47% (active).
To `COC(=O)c1c(NC(=O)/C(C#N)=C/c2ccccc2)sc2c1C(C(=O)OC)CC2` (stereo unspecified) belongs 58%; to `O=C(NCCCN1CCCCC1)c1ccc2c(c1)sc1nc(-c3ccc(F)cc3)cn12`, 53% (active).
For `CCOC(=O)c1sc2ccccc2c1S(=O)(=O)NCc1ccc(F)cc1`, the survival is 94%.
To `COc1ccc(C2c3c(n(C)c4ccccc34)C(=O)N2CC(=O)Nc2cccc(Cl)c2)cc1` (stereo unspecified) belongs 80%.
Turning to `CC(C)(C)C1CCc2nc(NC(=O)Cc3ccccc3)sc2C1` (stereo unspecified), the survival was 19% (active).
For the compound `CC(=O)Nc1ccc(NCc2cccs2)cc1`, the survival was 101%.
Regarding `CCOc1ccc(OCC)c(NC(=O)c2nnn(Cc3cc(Br)ccc3OC)c2N)c1`, the survival is 61%.
Turning to `Cc1nc(SCC(=O)Nc2nsc(-c3ccc(C(C)(C)C)cc3)n2)c2c3c(sc2n1)CCCC3`, the survival is 78%.
With `O=C(OCC1CCCO1)c1ccc2c(c1)N(Cc1ccc(F)cc1)C(=O)c1ccccc1S2(=O)=O` (stereo unspecified), the survival was 101%.
As for `Cc1nc(CC(=O)Nc2ccc(C)c(C)c2)cs1`, the survival was 40% (active).
With `Cc1cc(S(=O)(=O)N2CCCC2)ccc1-n1cnnn1`, the survival is 113%.
For the compound `CSc1nnc2n(-c3cccc(C)c3)c(=O)c3c4c(sc3n12)CCCC4`, the survival was 66%.
To `CCOc1ccc(Cn2c(CNS(=O)(=O)c3ccc([N+](=O)[O-])cc3)nc3cccnc32)cc1` belongs 94%; to `CC(C)C(c1nnnn1C(C)(C)C)N(Cc1cc2cc3c(cc2[nH]c1=O)OCCO3)C1CCCCC1` (stereo unspecified), 109%; to `COc1ccc(-n2ncc(C(=O)N3CCN(C(=O)c4ccco4)CC3)c2C2CCN(C(=O)OC(C)(C)C)CC2)cc1`, 86%.
With `CSc1ccc(NC(=O)N2C3CCC2CC(O)(c2cccnc2)C3)cc1` (stereo unspecified), the survival was 79%.
The figure for `Cc1ccc(-c2cc(C(=O)Oc3ccc(C#N)cc3)no2)cc1` is 97%; for `Cc1cc(C)c2c(n1)nn1c(C)c(CCC(=O)NCc3ccccc3Cl)c(C)nc21` it is 82%.
For the compound `COc1cc(OC)c(NS(=O)(=O)c2cc3c(cc2C)NC(=O)CO3)cc1Cl`, the survival was 88%.
In the case of `Cc1ccsc1CN(Cc1ccco1)c1cnc(S(C)(=O)=O)nc1C(=O)Nc1ccc(Cl)cc1`, the survival was 40% (active).
Turning to `Cc1ccccc1NC(=O)c1c(NC(=O)c2ccco2)sc2c1CCC(C(C)(C)C)C2` (stereo unspecified), the survival is 74%.
Turning to `Cc1ccc(CNC(=O)CSc2c3c(nc4cc(Cl)ccc24)CCCC3)cc1`, the survival is 80%.
To `COc1ccccc1CNC(=O)CCc1c(C)nc2cc(-c3ccccc3OC)nn2c1C` belongs 58%.
With `O=C(NCc1ccco1)c1ccc2c(c1)N(Cc1cccc(Cl)c1)C(=O)c1ccccc1S2(=O)=O`, the survival is 46% (active).
On to `Cc1ccc(-c2cc(NC(=O)C(C)Oc3ccc(C)c(C)c3)on2)cc1` (stereo unspecified), for which the survival was 93%.
With `Cc1ccc(OC(=O)c2cc(-c3ccccc3)nc3ccc(C)cc23)cc1`, the survival is 49% (active).
